# Screen size: about 410,000 compounds; about 850 (0.21%) were called active. Another 2% or so got no clear call; they are omitted. The entries come from a sample that favours actives as a whole. A number with no mark means an inactive call. The call rests on the fitted dose curve; in most records, active means well fitted inhibition curve with a large enough effect; inconclusive means small, poorly fitted or top-dose-only effect, or another doubt; inactive means no such curve, though single readings can be large or run the other way.
# Molecular target: Glutaminase kidney isoform, mitochondrial (Homo sapiens) (UniProt O94925)
# Test: qHTS for Inhibitors of Glutaminase (GLS)
# Settings: GLS enzymatic activity, qHTS titration; series mostly up to 99.4 µM; activity change, negative = inhibition: at the top concentration
# Description: Glutaminase (GLS) catalyzes the hydrolysis of glutamine into glutamate and ammonia. It plays a critical role in glutaminolysis, which is an important energy source for proliferating cells. It was shown that c-Myc, an oncogenic transcription factor known to regulate microRNAs and to stimulate cell proliferation, increases glutamine metabolism by stimulating the expression of GLS via direct suppression of miR23a and miR23b.
# GLS is also thought to play a pathogenic role on HAD using a human HIV-1 infected macrophage system. […] GLS inhibition limits glutamate release and provides neuroprotection against HIV-1 infected macrophages.
# The overall goal of this project is to identify small molecule inhibitors of GLS through quantitative high throughput screening (qHTS) of the MLSMR. A validated potent and selective inhibitor can be used as a tool molecule to further study the pharmacology of its target as well as explore its potential therapeutic application in cancer and inflammatory neurological disorders, such as HIV1-associated dementia (HAD) and multiple sclerosis.
# NIH Chemical Genomics Center [NCGC]
# NIH Molecular Libraries Probe Centers Network [MLPCN]
# Assay Submitter (PI): Barbara S. Slusher, Johns Hopkins University
# Three 3 uL of hKGA is dispensed into black well 1536-well plates in 45 mM KH2PO4 (pH 8.2), 0.02% Tween-20. Then 23 nL of compounds are added through pin tool transfer. To this, 1 uL of 1mM L-Glutamine and 1 uL of a solution of L-Glutamateoxidase, HRP, Amplex red are added. Plate is centrifuged for 25 sec before an initial fluorescence read is obtained on the ViewLux, after 30 min of RT incubation, the final read is taken on the ViewLux.
# On the % scale 0 is the no-effect control and ±100 the full control effect; potency means the concentration at half of the fitted maximal effect.
# Sequence of Glutaminase kidney isoform, mitochondrial (Homo sapiens) (O94925 whole entry, looked up, canonical isoform): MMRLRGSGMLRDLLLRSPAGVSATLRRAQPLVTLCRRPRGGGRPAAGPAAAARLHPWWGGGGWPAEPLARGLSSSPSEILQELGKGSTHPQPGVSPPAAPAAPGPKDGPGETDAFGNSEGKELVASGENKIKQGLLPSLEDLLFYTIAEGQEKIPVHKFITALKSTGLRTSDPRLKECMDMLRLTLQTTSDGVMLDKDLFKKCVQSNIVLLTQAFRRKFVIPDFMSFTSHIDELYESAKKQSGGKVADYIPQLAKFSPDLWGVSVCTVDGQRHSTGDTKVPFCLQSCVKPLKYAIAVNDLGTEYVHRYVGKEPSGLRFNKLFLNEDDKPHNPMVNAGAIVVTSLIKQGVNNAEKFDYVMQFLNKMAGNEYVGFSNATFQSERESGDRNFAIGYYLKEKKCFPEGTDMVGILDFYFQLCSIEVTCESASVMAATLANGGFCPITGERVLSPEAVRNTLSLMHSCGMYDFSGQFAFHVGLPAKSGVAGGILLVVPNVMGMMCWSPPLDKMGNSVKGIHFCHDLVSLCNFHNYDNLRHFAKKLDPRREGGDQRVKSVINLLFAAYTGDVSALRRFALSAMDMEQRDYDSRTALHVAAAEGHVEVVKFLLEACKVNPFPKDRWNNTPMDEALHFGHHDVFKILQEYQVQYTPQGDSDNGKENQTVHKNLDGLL
Compound,Potency,"activity change, negative = inhibition"
CC(C)(C)c1ccc(S(=O)(=O)Nc2ccc(O)c(Sc3nc4ccccc4s3)c2)cc1,–,31.1% [at 45.5 µM]
O=C1NC(=O)N(Cc2ccco2)C(=O)/C1=C\c1ccc(-c2ccc(F)cc2)o1,8.91 µM (active),–
COc1cc(C[C@H](C)N)c(OC)cc1Br,–,-0.657%
C[C@]12CCC3[C@@H](CCC4=CC(=O)CC[C@@]43C)C1CCC2OC(=O)CCc1ccccc1 (stereo not given in full),–,-0.493%
CC(C)CC1C(=O)N2CCCC2C2(O)OC(NC(=O)C3CC4c5cccc6[nH]cc(c56)CC4N(C)C3)(C(C)C)C(=O)N12 (stereo not given),–,4.2% [at 45.5 µM]
CC(=O)Oc1ccc2c3c1OC1C(OC(C)=O)C=CC4[C@@H](C2)N(C)CC[C@]314 (stereo not given in full),–,5.46%
CC(C)=CCN1CC[C@@]2(C)c3cc(O)ccc3C[C@H]1[C@@H]2C,–,29.7%
CCC(C)n1c(O)c(/C=N/Nc2nc3c(c(=O)n(C)c(=O)n3C)n2C)c(=O)[nH]c1=S (stereo not given),10 µM (active),–
O=P1(N(CCCl)CCCl)NC(OO)CCO1 (stereo not given),–,4.17% [at 45.5 µM]
Cc1ncc(CC(=O)n2cc(C(=O)c3cc(Cl)ccc3O)cn2)s1,–,38.5% [at 45.5 µM]
